PubChem BioAssay (NCI)
The panel holds about 79,000 compounds, 15% with a hit somewhere; the sample as a whole holds those more often. Activity calls are given as the source filed them. Rule as the data show it: active = growth inhibition above about 70%; inactive = the rest.

Columns and labels:
[1] = NCI Yeast Anticancer Drug Screen. Data for the rad52 strain (AID 147);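 also: 0% = growth of vehicle-treated control cultures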; conditions: S. cerevisiae rad52 mutant growth inhibition, hits give high values
Outline: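 Yeast strain carrying a DNA damage repair alteration was exposed to test compounds. Growth inhibition was measured relative to vehicle-treated controls.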

[2] = NCI Yeast Anticancer Drug Screen. Data for the wt1 strain (AID 149);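 also: 0% = growth of vehicle-treated wt1 cultures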; conditions: S. cerevisiae wt1 strain (SPY 50644) growth inhibition, hits give high values
Outline: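 Vehicle-normalised growth inhibition; strain wt1; compound exposure.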

[3] = NCI Yeast Anticancer Drug Screen. Data for the mgt1 strain (AID 153); conditions: S. cerevisiae mgt1 mutant growth inhibition, hits give high values
Outline: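 Yeast mgt1 strain (DNA repair/cell-cycle alteration panel) exposed to compounds; growth inhibition measured relative to vehicle-treated controls.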

[4] = NCI Yeast Anticancer Drug Screen. Data for the rad50 strain (AID 155);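 also: 0% = growth of vehicle-only cultures of the same strain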; conditions: S. cerevisiae rad50 strain growth inhibition, hits give high values
Outline: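 A DNA repair-deficient yeast mutant serves as the test organism; compound-induced growth inhibition is calculated against vehicle-treated cells.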

[5] = NCI Yeast Anticancer Drug Screen. Data for the mec2-1 strain (AID 157); conditions: S. cerevisiae mec2-1 strain, hits give high values
Outline: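 mec2-1 yeast strain, carrying an alteration in DNA damage repair or cell cycle control, was exposed to compounds; growth inhibition was measured relative to vehicle-treated controls.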

[6] = NCI Yeast Anticancer Drug Screen. Data for the rad14 strain (AID 159);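 also: 0% = growth of vehicle-treated control cultures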; conditions: S. cerevisiae rad14 strain growth inhibition, hits give high values
Outline: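 Vehicle-treated cultures served as the baseline for growth inhibition of a DNA repair-mutant yeast strain exposed to each compound.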

[7] = NCI Yeast Anticancer Drug Screen. Data for the sgs1 mgt1 strain (AID 161);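 also: 0% = growth of cultures given vehicle only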; conditions: S. cerevisiae sgs1 mgt1 strain, hits give high values
Outline: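 This yeast growth screen uses a strain with defined DNA-repair lesions; compound-treated growth is compared with vehicle-treated growth.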

[8] = NCI Yeast Anticancer Drug Screen. Data for the CLN2oe strain (AID 163);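 also: 0% = growth of vehicle-only control cultures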; conditions: S. cerevisiae CLN2oe strain, hits give high values
Outline: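 Yeast cells carrying a defined cell-cycle control alteration were exposed to test compounds. Growth inhibition was scored against vehicle-treated control cultures.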

[9] = NCI Yeast Anticancer Drug Screen. Data for the cln2 rad14 strain (AID 165);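 also: 0% = growth equal to vehicle treated cultures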; conditions: S. cerevisiae cln2 rad14 strain, hits give high values
Outline: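 Yeast carrying cln2 and rad14 alterations (cell cycle control and DNA damage repair) were exposed to compounds. Growth inhibition was measured against vehicle-treated controls.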

[10] = NCI Yeast Anticancer Drug Screen. Data for the bub3 strain (AID 167); conditions: S. cerevisiae bub3 mutant strain, hits give high values
Outline: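 Inhibition values come from growth of compound-treated mutant yeast normalised to vehicle-treated controls.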

[11] = NCI Yeast Anticancer Drug Screen. Data for the wt2 strain (AID 169);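 also: 0% = growth of vehicle-treated yeast cultures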; conditions: S. cerevisiae wt2 strain growth inhibition, hits give high values
Outline: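 Yeast cells were exposed to test compounds, and growth inhibition was measured relative to vehicle-treated controls.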

[12] = NCI Yeast Anticancer Drug Screen. Data for the mlh1 strain (AID 171);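 also: 0% = growth of vehicle-treated control cultures of the same strain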; conditions: S. cerevisiae mlh1 strain growth inhibition, hits give high values
Outline: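 Yeast carrying a defined genetic alteration in DNA damage repair or cell cycle control were exposed to test compounds. Growth inhibition was measured relative to vehicle-treated controls.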

[13] = NCI Yeast Anticancer Drug Screen. Data for the sgs1 strain (AID 173);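 also: 0% = growth of vehicle-only control cultures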; conditions: S. cerevisiae sgs1 mutant, hits give high values
Outline: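 Yeast mutant strains carrying defined defects in DNA damage repair or cell cycle control were exposed to test compounds. Growth inhibition was scored against vehicle-treated controls.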

[14] = NCI Yeast Anticancer Drug Screen. Data for the mlh1 rad18 strain (AID 175); conditions: S. cerevisiae mlh1 rad18 strain growth inhibition, hits give high values
Outline: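 Growth inhibition of the yeast strain was measured after compound exposure and expressed relative to vehicle-treated controls. The strain carries defined defects in DNA damage repair.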

[15] = NCI Yeast Anticancer Drug Screen. Data for the rad18 strain (AID 177); conditions: S. cerevisiae rad18 mutant growth inhibition, hits give high values
Outline: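 Yeast carrying a defined DNA damage repair alteration were exposed to compounds. Growth inhibition was expressed relative to vehicle-treated controls.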

[16] = at 5.0 µM (retest, dose inferred, filed as 0.5)
[17] = at 50.0 µM (retest, dose inferred, filed as 5.0)

Measured: growth inhibition

O=C(NO)c1coc2ccccc2c1=O
active: [5]; at 50.0 µM 86.1%
inactive: [1]; at 1.2 µM -1% | [1]; at 3.7 µM -4% | [1]; at 11.0 µM -2% | [1]; at 33.0 µM -2% | [1]; at 100.0 µM 9% | [2]; at 1.2 µM 4% | [2]; at 3.7 µM -3% | [2]; at 11.0 µM -3% | [2]; at 33.0 µM -3% | [2]; at 100.0 µM 0% | [3]; at 1.2 µM -2% | [3]; at 3.7 µM 2% | [3]; at 11.0 µM -14% | [3]; at 33.0 µM -5% | [3]; at 100.0 µM 9% | [4]; at 1.2 µM 5% | [4]; at 3.7 µM -5% | [4]; [16] -3% | [4]; at 11.0 µM 1% | [4]; at 33.0 µM 0% | [4]; [17] 24% | [4]; at 50.0 µM 31.1% | [4]; at 100.0 µM 15% | [5]; at 1.2 µM -3% | [5]; at 3.7 µM -5% | [5]; [16] 1% | [5]; at 11.0 µM -1% | [5]; at 33.0 µM -4% | [5]; [17] 10% | [5]; at 100.0 µM 0% | [6]; at 1.2 µM 0% | [6]; at 3.7 µM -1% | [6]; at 11.0 µM -1% | [6]; at 33.0 µM -2% | [6]; at 100.0 µM 1% | [7]; [16] 15% | [7]; [17] 13% | [7]; at 50.0 µM 62% | [8]; at 1.2 µM 1% | [8]; at 3.7 µM 2% | [8]; at 11.0 µM 4% | [8]; at 33.0 µM 8% | [8]; at 100.0 µM 8% | [9]; [16] -4% | [9]; [17] 16% | [9]; at 50.0 µM 19.8% | [10]; at 1.2 µM -6% | [10]; at 3.7 µM -5% | [10]; [16] 13% | [10]; at 11.0 µM -2% | [10]; at 33.0 µM -2% | [10]; [17] 61% | [10]; at 50.0 µM 13.7% | [10]; at 100.0 µM -5% | [11]; at 1.2 µM -2% | [11]; at 3.7 µM -4% | [11]; at 11.0 µM -3% | [11]; at 33.0 µM -3% | [11]; at 100.0 µM 4% | [12]; at 1.2 µM -1% | [12]; at 3.7 µM 0% | [12]; at 11.0 µM -1% | [12]; at 33.0 µM 1% | [12]; at 100.0 µM 11% | [13]; at 1.2 µM -1% | [13]; at 3.7 µM -3% | [13]; at 11.0 µM -2% | [13]; at 33.0 µM -2% | [13]; at 100.0 µM 6% | [14]; [16] 13% | [14]; [17] 10% | [14]; at 50.0 µM -7.15% | [15]; at 1.2 µM -2% | [15]; at 3.7 µM -3% | [15]; at 11.0 µM 2% | [15]; at 33.0 µM -4% | [15]; at 100.0 µM 25%

COc1ccc2nc3cccc([N+](=O)[O-])c3c(NCCCCCC(=O)O)c2c1
active: [1]; at 1.2 µM 87% | [1]; at 3.7 µM 96% | [1]; at 11.0 µM 97% | [1]; at 33.0 µM 98% | [1]; at 100.0 µM 98% | [2]; at 11.0 µM 93% | [2]; at 33.0 µM 98% | [2]; at 100.0 µM 98% | [3]; at 11.0 µM 91% | [3]; at 33.0 µM 97% | [3]; at 100.0 µM 99% | [4]; at 1.2 µM 84% | [4]; at 3.7 µM 94% | [4]; [16] 97% | [4]; at 11.0 µM 96% | [4]; at 33.0 µM 97% | [4]; [17] 98% | [4]; at 50.0 µM 87% | [4]; at 100.0 µM 97% | [5]; at 3.7 µM 96% | [5]; [16] 96% | [5]; at 11.0 µM 97% | [5]; at 33.0 µM 98% | [5]; [17] 99% | [5]; at 50.0 µM 91% | [5]; at 100.0 µM 99% | [6]; at 1.2 µM 96% | [6]; at 3.7 µM 99% | [6]; at 11.0 µM 99% | [6]; at 33.0 µM 99% | [6]; at 100.0 µM 99% | [7]; [16] 95% | [7]; [17] 99% | [7]; at 50.0 µM 82.7% | [8]; at 11.0 µM 91% | [8]; at 33.0 µM 97% | [8]; at 100.0 µM 98% | [9]; [16] 99% | [9]; [17] 99% | [9]; at 50.0 µM 88.8% | [10]; at 11.0 µM 96% | [10]; at 33.0 µM 97% | [10]; [17] 99% | [10]; at 50.0 µM 87.2% | [10]; at 100.0 µM 99% | [11]; at 11.0 µM 94% | [11]; at 33.0 µM 97% | [11]; at 100.0 µM 99% | [12]; at 11.0 µM 94% | [12]; at 33.0 µM 97% | [12]; at 100.0 µM 98% | [13]; at 1.2 µM 90% | [13]; at 3.7 µM 93% | [13]; at 11.0 µM 98% | [13]; at 33.0 µM 98% | [13]; at 100.0 µM 98% | [14]; [16] 97% | [14]; [17] 98% | [14]; at 50.0 µM 82.6% | [15]; at 1.2 µM 96% | [15]; at 3.7 µM 96% | [15]; at 11.0 µM 96% | [15]; at 33.0 µM 97% | [15]; at 100.0 µM 98%
inactive: [2]; at 1.2 µM 2% | [2]; at 3.7 µM 29% | [3]; at 1.2 µM 0% | [3]; at 3.7 µM 26% | [5]; at 1.2 µM 63% | [8]; at 1.2 µM 2% | [8]; at 3.7 µM 50% | [10]; at 1.2 µM -11% | [10]; at 3.7 µM 34% | [10]; [16] 2% | [11]; at 1.2 µM 6% | [11]; at 3.7 µM 42% | [12]; at 1.2 µM 23% | [12]; at 3.7 µM 63%

COc1ccc2c(c1)CCCC(Br)C2=O (centres undefined)
inactive: [1]; at 1.2 µM 12% | [1]; at 3.7 µM 17% | [1]; at 11.0 µM 27% | [1]; at 33.0 µM 64% | [2]; at 1.2 µM 14% | [2]; at 3.7 µM 0% | [2]; at 11.0 µM 17% | [2]; at 33.0 µM 51% | [4]; at 1.2 µM 30% | [4]; at 3.7 µM 28% | [4]; [16] 11% | [4]; at 11.0 µM 31% | [4]; [17] 48% | [4]; at 50.0 µM 37.4% | [5]; at 1.2 µM 38% | [5]; at 3.7 µM 41% | [5]; [16] -13% | [5]; at 11.0 µM 54% | [6]; at 1.2 µM 3% | [6]; at 3.7 µM 2% | [6]; at 11.0 µM 14% | [6]; at 33.0 µM 64% | [7]; [16] 17% | [8]; at 1.2 µM 1% | [8]; at 3.7 µM 11% | [8]; at 11.0 µM -9% | [8]; at 33.0 µM 45% | [9]; [16] 39% | [9]; [17] 59% | [9]; at 50.0 µM 34.3% | [10]; at 1.2 µM -7% | [10]; at 3.7 µM -10% | [10]; [16] -12% | [10]; at 11.0 µM -4% | [10]; at 33.0 µM 50% | [11]; at 1.2 µM -41% | [11]; at 3.7 µM -53% | [11]; at 11.0 µM -22% | [11]; at 33.0 µM 60% | [12]; at 1.2 µM 26% | [12]; at 3.7 µM 23% | [12]; at 11.0 µM 36% | [13]; at 1.2 µM 34% | [13]; at 3.7 µM 43% | [13]; at 11.0 µM 35% | [14]; [16] 6% | [15]; at 1.2 µM 32% | [15]; at 3.7 µM 45% | [15]; at 11.0 µM 54%
active: [1]; at 100.0 µM 98% | [2]; at 100.0 µM 98% | [4]; at 33.0 µM 70% | [4]; at 100.0 µM 98% | [5]; at 33.0 µM 71% | [5]; [17] 78% | [5]; at 50.0 µM 86.2% | [5]; at 100.0 µM 97% | [6]; at 100.0 µM 98% | [7]; [17] 90% | [7]; at 50.0 µM 88.3% | [8]; at 100.0 µM 96% | [10]; [17] 97% | [10]; at 50.0 µM 90.1% | [10]; at 100.0 µM 97% | [11]; at 100.0 µM 98% | [12]; at 33.0 µM 78% | [12]; at 100.0 µM 98% | [13]; at 33.0 µM 74% | [13]; at 100.0 µM 99% | [14]; [17] 73% | [14]; at 50.0 µM 92.4% | [15]; at 33.0 µM 87% | [15]; at 100.0 µM 99%
